Inconclusive results are not listed. Entries that show only a call come without a potency. Activity calls are given as the source filed them. The call rests on the fitted dose curve; in most records, active means well fitted curve in the direction sought with a large enough effect in the repeat runs; inconclusive means weak or mixed curves; inactive means no such curve, though single readings can be large; an effect the other way counts as inactive or inconclusive.

One assay in a line: qHTS RealTime-Glo MT Cell Viability Assay in HepG2 cells - 32 hour (AID 1224877). Further: nearly all actives have a fitted effect of over 55% in size. The conditions noted are these: RealTime-Glo luminescence; series mostly up to 76.8 µM. In short, it runs like this: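 Tox21 10K library screened in qHTS format on HepG2 cells carrying RealTime-Glo reagents. Compounds were added after a 5 h preincubation, and the luminescent signal from continuous culture was measured repeatedly during 40 h treatment.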
(Quantitative high-throughput screening tests each substance at several concentrations.)
Take `CCOC(=O)Nc1cccc(OC(=O)Nc2ccccc2)c1`: the Potency entry was “inactive”.
`CCN[C@H](C)Cc1cccc(C(F)(F)F)c1`: the Potency entry was “inactive”.
For the molecule `CC(C)[C@]12CC(=O)[C@H](C)[C@H]1C2`, the Potency result was “inactive”.
The same measure, in the same setting: in the case of `O=C1CCCCC1Cl` (stereo unspecified) it was “inactive”.
Same read-out and setting: in the case of `[P]#[In]` it was “inactive”; in that of `CC(C)(C)C(=O)C(Cl)Cl`, “inactive”.

The next assay can be described thus: A CellTox Green Cytotoxicity Assay to monitor cytotoxicity in HepG2 cells - 24 hour (AID 1224878). Further: nearly all actives have a fitted effect of over 45% in size. The conditions noted are these: CellTox Green fluorescence; series mostly up to 76.8 µM. The essentials: (§1)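 Read-out is fluorescence of a cyanine dye excluded from live cells that stains DNA of dead HepG2 cells, with signal proportional to cytotoxicity. Plates were read at 0, 8, 16, 24, 32 and 40 h after compound addition.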
With `CCCOC(=O)Cc1ccc(OCC(=O)N(CC)CC)c(OC)c1`, the Potency entry is “inactive”.
On the same count and under the same terms, with `O=C(Cl)C(Cl)Cl` the entry was “inactive”; with `CC[C@H](N)c1ccccc1`, “inactive”.
Same read-out and setting: in the case of `CC(O)CCl` (stereo unspecified) it was “inactive”.
Still for that read-out and setting: with `CCCCCCCC(=O)Cl` the entry was “inactive”.
Take `CCCCCCCCBr`: the Potency result is “inactive”.
Take `O=C(O)C(Cl)Br` (stereo unspecified): the Potency result was “inactive”.
Still for that read-out and setting: in the case of `COC1=CC(=O)O[C@@H](/C=C/c2ccccc2)C1` it was “inactive”; in that of `ClCCN1CCCC1`, “inactive”; in that of `C=CC=O`, “inactive”.
On the same count and under the same terms, in the case of `O=C(O)c1c(Cl)ccc2cc(Cl)cnc12` it was “inactive”; in that of `CS(=O)(=O)Cl`, “inactive”.
Still for that read-out and setting: in the case of `CCOC(=O)CC(SP(=S)(OC)OC)C(=O)OCC` (stereo unspecified) it was “inactive”; in that of `[O-][Br+2]([O-])O`, “inactive”; in that of `CN1C(=O)COc2c(C(=O)NC3CN4CCC3CC4)cc(Cl)cc21` (stereo unspecified), “inactive”.
Consider `CCN(CCO)CCO`, for which the Potency result is “inactive”.
For the molecule `CON(C)C(=O)Nc1ccc(Br)cc1`, the Potency result was “inactive”.
Turning to `N=C(N)[Se]`, the Potency entry was “inactive”.
Same read-out and setting: in the case of `ClC1=C(Cl)C2(Cl)C(CBr)CC1(Cl)C2(Cl)Cl` (stereo unspecified) it was “inactive”; in that of `CN(C)CCN(C)C`, “inactive”.
The same measure, in the same setting: with `CC(C)(O)C(Cl)(Cl)Cl` the entry was “inactive”; with `C/C(=N\NC(=O)Nc1cc(F)cc(F)c1)c1ncccc1C(=O)O`, “inactive”; with `C1CN2CCC1CC2`, “inactive”.
Turning to `CCOC1Oc2ccc(OS(C)(=O)=O)cc2C1(C)C` (stereo unspecified), the Potency entry was “inactive”.
Take `O=CCCl`: the Potency entry was “inactive”.
Still for that read-out and setting: in the case of `CC#Cc1cc(C)nc(Nc2ccccc2)n1` it was “inactive”; in that of `CCOC(=O)CCl`, “inactive”.
Regarding `CNC(=O)O/N=C(/CSC)C(C)(C)C`, the Potency result is “inactive”.
Same read-out and setting: with `CCN[C@H](C)Cc1cccc(C(F)(F)F)c1` the entry was “inactive”; with `CC(C)[C@]12CC(=O)[C@H](C)[C@H]1C2`, “inactive”; with `O=C1CCCCC1Cl` (stereo unspecified), “inactive”.
Same read-out and setting: in the case of `[P]#[In]` it was “inactive”; in that of `CC(C)(C)C(=O)C(Cl)Cl`, “inactive”.

The next assay can be described thus: A CellTox Green Cytotoxicity Assay to monitor cytotoxicity in HepG2 cells - 40 hour (AID 1224879). Further: nearly all actives have a fitted effect of over 40% in size. The conditions noted are these: CellTox Green fluorescence; series mostly up to 76.8 µM. The essentials:
as §1
Regarding `CCCOC(=O)Cc1ccc(OCC(=O)N(CC)CC)c(OC)c1`, the Potency entry is “inactive”.
On the same count and under the same terms, with `O=C(Cl)C(Cl)Cl` the entry was “inactive”; with `CC[C@H](N)c1ccccc1`, “inactive”.
For the molecule `CC(O)CCl` (stereo unspecified), the Potency entry was “inactive”.
For the molecule `CCCCCCCC(=O)Cl`, the Potency entry was “inactive”.
Regarding `CCCCCCCCBr`, the Potency result was “inactive”.
`COC1=CC(=O)O[C@@H](/C=C/c2ccccc2)C1`: the Potency entry was “inactive”.
Consider `ClCCN1CCCC1`, for which the Potency result was “inactive”.
The same measure, in the same setting: in the case of `O=C(O)c1c(Cl)ccc2cc(Cl)cnc12` it was “inactive”.
On the same count and under the same terms, in the case of `CS(=O)(=O)Cl` it was “inactive”; in that of `CCOC(=O)CC(SP(=S)(OC)OC)C(=O)OCC` (stereo unspecified), “inactive”.
Still for that read-out and setting: with `[O-][Br+2]([O-])O` the entry was “inactive”.
`Cc1cccc2sc3nncn3c12`: the Potency entry was “inactive”.
Same read-out and setting: with `CN1C(=O)COc2c(C(=O)NC3CN4CCC3CC4)cc(Cl)cc21` (stereo unspecified) the entry was “inactive”; with `CON(C)C(=O)Nc1ccc(Br)cc1`, “inactive”.
Still for that read-out and setting: in the case of `N=C(N)[Se]` it was “inactive”; in that of `ClC1=C(Cl)C2(Cl)C(CBr)CC1(Cl)C2(Cl)Cl` (stereo unspecified), “inactive”; in that of `CC(C)(O)C(Cl)(Cl)Cl`, “inactive”.
The same measure, in the same setting: with `C/C(=N\NC(=O)Nc1cc(F)cc(F)c1)c1ncccc1C(=O)O` the entry was “inactive”; with `O=CCCl`, “inactive”; with `CC#Cc1cc(C)nc(Nc2ccccc2)n1`, “inactive”.
Consider `CCOC(=O)CCl`, for which the Potency result is “inactive”.
On the same count and under the same terms, with `CNC(=O)O/N=C(/CSC)C(C)(C)C` the entry was “inactive”.
On the same count and under the same terms, with `CCN[C@H](C)Cc1cccc(C(F)(F)F)c1` the entry was “inactive”; with `CC(C)[C@]12CC(=O)[C@H](C)[C@H]1C2`, “inactive”; with `O=C1CCCCC1Cl` (stereo unspecified), “inactive”.
As to `[P]#[In]`, the Potency result is “inactive”.

Source of the values: PubChem BioAssay (Tox21).
